According to PubChem BioAssay (NCI):
About 83,000 compounds went through this panel and 20% of them were active in at least one assay; those are over-represented in the sample as a whole.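 Cells were grown in 96-well plates and exposed to the test compound at a single concentration for 48 hours; results are reported as percent growth, with values below 10 considered active.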 The source made the active and inactive calls.

Assays:
Test in all cases: NCI-60 one-dose screen, 48 h (100 = growth as untreated, 0 = no growth, -100 = all killed)
Conditions in all cases: 10 µM unless noted
NCI-H23 lung = system: NCI-H23 lung
NCI-H226 lung = system: NCI-H226 lung
NCI-H322M lung = system: NCI-H322M lung
HOP-62 NSCLC = system: HOP-62 NSCLC
NCI-H460 lung = system: NCI-H460 lung
HOP-92 NSCLC = system: HOP-92 NSCLC
NCI-H522 lung = system: NCI-H522 lung
A549/ATCC NSCLC = system: A549/ATCC NSCLC
786-0 renal = system: 786-0 renal
COLO 205 colon = system: COLO 205 colon
DU-145 prostate = system: DU-145 prostate
K-562 leukemia = system: K-562 leukemia
MALME-3M melanoma = system: MALME-3M melanoma
MDA-MB-231 breast = system: MDA-MB-231 breast
RXF 393 renal = system: RXF 393 renal
SF-268 CNS = system: SF-268 CNS
SF-295 CNS = system: SF-295 CNS
SF-539 CNS = system: SF-539 CNS
UACC-257 melanoma = system: UACC-257 melanoma
M14 melanoma = system: M14 melanoma

Measured: growth

CC(C)CCNC(=O)Cn1cccc(NC(=O)OCc2ccccc2)c1=O
inactive: NCI-H23 lung 88% | NCI-H226 lung 87.4% | NCI-H322M lung 112% | HOP-62 NSCLC 93.8% | NCI-H460 lung 102% | HOP-92 NSCLC 91.5% | NCI-H522 lung 88.2% | A549/ATCC NSCLC 95.6% | 786-0 renal 111% | COLO 205 colon 108% | DU-145 prostate 109% | K-562 leukemia 114% | MALME-3M melanoma 104% | MDA-MB-231 breast 107% | RXF 393 renal 106% | SF-268 CNS 102% | SF-295 CNS 107% | SF-539 CNS 115% | UACC-257 melanoma 104% | M14 melanoma 116%

CC1(C)CC2=C3C=C[C@@H]4[C@@]5(C)CCC(=O)C(C)(C)[C@@H]5CC[C@@]4(C)[C@]3(C)CC[C@@]2(C(=O)O)CC1=O
inactive: NCI-H23 lung 71.6% | NCI-H226 lung 53% | NCI-H322M lung 59.7% | HOP-62 NSCLC 76% | NCI-H460 lung 76.7% | HOP-92 NSCLC 25.8% | NCI-H522 lung 65.1% | A549/ATCC NSCLC 48.3% | 786-0 renal 31.7% | COLO 205 colon 68.6% | DU-145 prostate 97.2% | K-562 leukemia 92.1% | MALME-3M melanoma 39.1% | MDA-MB-231 breast 75.3% | RXF 393 renal 54.8% | SF-268 CNS 53.3% | SF-295 CNS 75.3% | SF-539 CNS 65.7% | UACC-257 melanoma 43.2% | M14 melanoma 46.8%

Nc1nc(=S)c2ncn(C3OC(COP(=O)(O)O)C(O)C3O)c2[nH]1 (stereo not given)
active: NCI-H460 lung 8.01% | NCI-H522 lung -3.01%
inactive: NCI-H23 lung 14.5% | NCI-H226 lung 32.8% | NCI-H322M lung 53.2% | HOP-62 NSCLC 20.1% | HOP-92 NSCLC 33.4% | A549/ATCC NSCLC 32.9% | 786-0 renal 22.9% | COLO 205 colon 24.7% | DU-145 prostate 22.6% | K-562 leukemia 13.7% | MALME-3M melanoma 39.7% | MDA-MB-231 breast 38.7% | RXF 393 renal 13.9% | SF-268 CNS 28.2% | SF-295 CNS 19.9% | SF-539 CNS 26.2% | UACC-257 melanoma 36.7% | M14 melanoma 14.6%

COC(=O)c1cc(-c2ccc(S(C)(=O)=O)cc2)[nH]c1N/N=C/c1c(Cl)cccc1Cl
inactive: NCI-H23 lung 29.6% | NCI-H226 lung 47.5% | NCI-H322M lung 15.4% | HOP-92 NSCLC 18.9% | A549/ATCC NSCLC 25.2% | MDA-MB-231 breast 50.9% | SF-268 CNS 37.1% | UACC-257 melanoma 60.3%
active: HOP-62 NSCLC 3.22% | NCI-H460 lung 3.65% | NCI-H522 lung -15.1% | 786-0 renal 5.08% | COLO 205 colon -19.3% | DU-145 prostate 4.36% | K-562 leukemia -1.67% | MALME-3M melanoma 4.13% | RXF 393 renal -2.32% | SF-295 CNS -28.2% | SF-539 CNS -19.8% | M14 melanoma -8.67%

C=C1CC[C@@H]2[C@](C)(COC(C)=O)[C@H](OC(C)=O)CC[C@@]2(C)[C@@H]1CC(Sc1ccccc1)C1=CCOC1=O (stereo not given in full)
inactive: NCI-H23 lung 24.5% | NCI-H322M lung 67.1% | NCI-H460 lung 21.7% | HOP-92 NSCLC 24.5% | A549/ATCC NSCLC 26.6% | DU-145 prostate 16.4% | MALME-3M melanoma 16.8% | SF-268 CNS 11.6% | SF-295 CNS 65.9% | UACC-257 melanoma 29.4%
active: NCI-H226 lung -9.88% | HOP-62 NSCLC -18.2% | NCI-H522 lung -80.6% | 786-0 renal -31.2% | COLO 205 colon -68.1% | K-562 leukemia 3.95% | MDA-MB-231 breast 7.4% | RXF 393 renal 5.01% | SF-539 CNS -43.6% | M14 melanoma -4.19%

CCNc1cc(-c2cccc(OC(F)(F)F)c2)nc2ccc(N3CCCC3)cc12
active: NCI-H23 lung 7.13% | HOP-62 NSCLC -10.1% | NCI-H460 lung 1.03% | HOP-92 NSCLC -6.27% | NCI-H522 lung -16.8% | 786-0 renal -18.4% | COLO 205 colon -65.9% | K-562 leukemia 4.34% | MALME-3M melanoma -32.2% | M14 melanoma 7.92%
inactive: NCI-H226 lung 37.3% | NCI-H322M lung 22.1% | A549/ATCC NSCLC 10.3% | DU-145 prostate 28.6% | MDA-MB-231 breast 15.3% | RXF 393 renal 33.7% | SF-268 CNS 48.8% | SF-295 CNS 23.6% | SF-539 CNS 48.9% | UACC-257 melanoma 11.1%

O=C1NC(=O)c2c1c1c3ccccc3ccc1c1[nH]c3ccc(Br)cc3c21
active: NCI-H23 lung 2.08% | NCI-H460 lung 3.5% | HOP-92 NSCLC 7.3% | COLO 205 colon 9.33% | MALME-3M melanoma -10.7%
inactive: NCI-H226 lung 48.9% | NCI-H322M lung 21% | HOP-62 NSCLC 22.3% | NCI-H522 lung 20.1% | A549/ATCC NSCLC 18.8% | 786-0 renal 30.7% | DU-145 prostate 22.5% | K-562 leukemia 13.3% | MDA-MB-231 breast 27.5% | RXF 393 renal 11.6% | SF-268 CNS 14% | SF-295 CNS 24.3% | SF-539 CNS 23.1% | UACC-257 melanoma 51.9% | M14 melanoma 15.5%

CCN1CCN(Cc2cn(CC(=O)Nc3ccc4c(ccn4Cc4ccccc4)c3)nn2)CC1
inactive: NCI-H23 lung 104% | NCI-H226 lung 91.8% | NCI-H322M lung 98.8% | HOP-62 NSCLC 96% | NCI-H460 lung 114% | HOP-92 NSCLC 87.6% | NCI-H522 lung 99.9% | A549/ATCC NSCLC 102% | 786-0 renal 97.8% | COLO 205 colon 99.4% | DU-145 prostate 105% | K-562 leukemia 94.8% | MALME-3M melanoma 99.5% | MDA-MB-231 breast 91.5% | RXF 393 renal 111% | SF-268 CNS 95.9% | SF-295 CNS 105% | SF-539 CNS 102% | UACC-257 melanoma 103% | M14 melanoma 98.7%
